PubChem BioAssay (Tox21)
Records with an inconclusive call do not appear. Where a call stands in place of a potency, no number is given. Calls of active or inactive are those of the source. Unless noted, the call rests on the fitted dose curve.

How the values were obtained:
[1] = Nuclear factor erythroid 2-related factor 2/antioxidant responsive element (Nrf2/ARE) small molecule agonists: qHTS cell viability counter screen in human keratinocytes (AID 1919968; active means well fitted curve in the direction sought with a large enough effect in the repeat runs; an effect the other way counts as inactive or inconclusive; further: nearly all actives have a fitted effect of over 55% in size; further: potency means the concentration at half of the fitted maximal effect)
Method in brief: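 After a 5 h attachment period, ARE-reporter keratinocytes were dosed with compounds in DMSO and then cultured 23 h at 37 C. Cell viability came from CellTiter-Fluor signal read after a further 1 h.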

[2] = Nuclear factor erythroid 2-related factor 2/antioxidant responsive element (Nrf2/ARE) small molecule agonists: luciferase reporter gene qHTS assay in human keratinocytes (AID 1919969); further: nearly all actives have a fitted effect of over 35% in size
[3] = molecular target: KiSS-1 receptor (Homo sapiens) (UniProt Q969F8); test: Human kisspeptin (KISS1R) small molecule agonists, calcium flux assay in KISS1R-HEK293 cells (AID 1920064; active means well fitted curve in the direction sought with a large enough effect in the repeat runs; an effect the other way counts as inactive or inconclusive)
Method in brief: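 Kinetic calcium assay, 1 s sampling over 3 min at Ex/Em 480/540, in HEK293 cells engineered with human KISS1R; compounds delivered in DMSO after 1 h dye loading.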

[4] = G protein-coupled receptor (GPCR) small molecule agonists, calcium flux assay: HEK293 wild type cell line counter screen (AID 1920065)
Method in brief: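 Calcium-sensitive dye, loaded 1 h at 37 C into cells cultured 18 h, reports compound-evoked calcium release as fluorescence (Ex/Em 480/540), measured over 3 min. Agonist mode; 15-point titrations, triplicate.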

[5] = p53 small molecule agonists, cell-based qHTS assay with rat liver microsomes (AID 1963578)
Method in brief: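 With rat liver microsomes and NADPH present (0.5 mg/mL final each), p53RE-bla cells are treated with compound for 16 h at 37 C. LiveBLAzer detection mixture is then applied for 2 h at room temperature in the dark.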

[6] = p53 small molecule agonists, cell-based qHTS assay with human liver microsomes: qHTS cell viability counter screen (AID 1963579); further: nearly all actives have a fitted effect of over 45% in size; further: potency means the concentration at half of the fitted maximal effect
Method in brief: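 In this multiplexed counter screen, the reporter plates were subsequently treated with CellTiter-Glo so that cell viability, reflected by luminescence, could be recorded for p53RE-bla cells dosed 16 h with compounds under microsomal activation (HLM and NADPH).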

[7] = p53 small molecule agonists, cell-based qHTS assay with rat liver microsomes: qHTS cell viability counter screen (AID 1963580); further: nearly all actives have a fitted effect of over 45% in size; further: potency means the concentration at half of the fitted maximal effect
Method in brief: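 p53RE-bla HCT-116 cells were exposed 16 h at 37 C to compounds with rat liver microsomes (0.5 mg/mL) and NADPH (0.5 mg/mL). Viability was measured in the same wells as ATP content by CellTiter-Glo luminescence.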

[8] = p53 small molecule agonists, cell-based qHTS assay (AID 1963582; active means well fitted activation curve with a large enough effect in the signal ratio in the repeat runs, not every such curve was filed as active; the % refers to the signal ratio)
Method in brief: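 In this cell-based concentration-response screen, a p53 response element drives beta-lactamase; cells received DMSO-borne compounds after 5 h culture and were incubated a further 16 h before FRET substrate development.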

[9] = molecular target: 5-hydroxytryptamine receptor 2A (Homo sapiens) (UniProt P28223); test: 5-hydroxytryptamine receptor 2A (HTR2A) small molecule antagonists, cell-based qHTS assay (AID 1963586); further: nearly all actives have a fitted effect of over 45% in size; further: potency means the concentration at half of the fitted maximal effect
Method in brief: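 Antagonist-mode intracellular calcium assay: DOI (4 nM) added after 5 min compound pre-incubation at room temperature to dye-loaded HTR2A-CHO cells. Fluorescence followed for 3 min, sampled every second.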

[10] = molecular target: 5-hydroxytryptamine receptor 2A (Homo sapiens) (UniProt P28223); test: 5-hydroxytryptamine receptor 2A (HTR2A) small molecule agonists, cell-based qHTS assay (AID 1963587); further: nearly all actives have a fitted effect of over 30% in size; further: potency means the concentration at half of the fitted maximal effect
Method in brief: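 CHO cells stably expressing human HTR2A, plated 18 h, loaded with calcium dye 1 h at 37 C. Agonist mode: compounds added and intracellular calcium fluorescence recorded kinetically for 2 min at 1 sec intervals.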

[11] = molecular target: Muscarinic acetylcholine receptor M1 (Homo sapiens) (UniProt P11229); test: Cholinergic receptor muscarinic 1 (CHRM1) small molecule antagonists, cell-based qHTS assay (AID 1963588); further: nearly all actives have a fitted effect of over 40% in size; further: potency means the concentration at half of the fitted maximal effect
Method in brief: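 CHRM1-CHO calcium-flux assay, antagonist mode. Cells were seeded 18 h, dye-loaded 1 h at 37 C and given compound for 5 min at RT, then acetylcholine was added at 50nM. FDSS fluorescence was read 3 min; 15 concentrations, three runs.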

[12] = molecular target: Muscarinic acetylcholine receptor M1 (Homo sapiens) (UniProt P11229); test: Cholinergic receptor muscarinic 1 (CHRM1) small molecule agonists, cell-based qHTS assay (AID 1963589); further: nearly all actives have a fitted effect of over 35% in size
Method in brief: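 Measures agonist-induced intracellular calcium rise. Stable human CHRM1 CHO line, 1 h dye load at 37 C, compounds from DMSO, kinetic fluorescence read.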

[13] = cAMP Responsive Elements (CRE) small molecule agonists, cell-based qHTS assay (AID 1963590)
Method in brief: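 A CRE-responsive beta-lactamase reporter in HEK 293T cells was used. Treatment ran 3 h at 37 C; detection used LiveBLAzer B/G FRET substrate for 2 h at room temperature.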

[14] = molecular target: Beta-2 adrenergic receptor (Homo sapiens) (UniProt P07550); test: Adrenergic beta2 receptor (ADRB2) small molecule antagonists, cell-based qHTS assay (AID 1963592); further: nearly all actives have a fitted effect of over 50% in size; further: potency means the concentration at half of the fitted maximal effect
Method in brief: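 Cells (CHO, stable ADRB2 overexpression) incubated 18-20hr at 37C; compounds added from DMSO; agonist mix (1nM isoproterenol, 100uM IBMX, 25uM Ro-20-1724) added; 0.5hr RT; d2-cAMP and anti-cAMP-cryptate added; 1hr RT; 665/615 nm read.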

[15] = molecular target: D(2) dopamine receptor (Homo sapiens) (UniProt P14416); test: Dopamine D2 receptor (DRD2) small molecule antagonists, cell-based qHTS assay (AID 1963595; active means well fitted inhibition curve with a large enough effect in the signal ratio in the repeat runs, with a control signal flat; the % refers to the signal ratio)
Method in brief: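 HTRF cAMP read-out at 665 and 620 nm emission (340 nm excitation). Antagonist mode: compounds were tested against 12 nM quinpirole in DRD2-HEK293 cells, with 200 nM NKH477 raising cAMP and 0.1 mM Ro20-1724 blocking its breakdown.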

[16] = p53 small molecule agonists, cell-based qHTS assay: qHTS cell viability counter screen (AID 1963581); further: nearly all actives have a fitted effect of over 45% in size; further: potency means the concentration at half of the fitted maximal effect
Method in brief: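 Following 5 h attachment, HCT-116 p53RE-bla cells took up compound for 16 h at 37 C; the reporter was read with B/G FRET substrate (2 h RT), and viability then via CellTiter-Glo ATP luminescence.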

[17] = cAMP Responsive Elements (CRE) small molecule antagonists, cell-based qHTS assay (AID 1963591; active means well fitted inhibition curve with a large enough effect in the signal ratio in the repeat runs, not every such curve was filed as active; the % refers to the signal ratio)
Method in brief: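 HEK293T cells carrying a CRE-driven beta-lactamase reporter receive compound and NKH477 (0.25 uM final) for 3 h. Fluorescence from LiveBLAzer B/G FRET substrate is read after 2 h at room temperature.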

[18] = molecular target: Beta-2 adrenergic receptor (Homo sapiens) (UniProt P07550); test: Adrenergic beta2 receptor (ADRB2) small molecule agonists, cell-based qHTS assay (AID 1963593);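 further: CHO cells stably overexpressing human ADRB2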
Method in brief: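 CHO cells stably over-expressing ADRB2 were plated overnight at 37C, then dosed with compounds plus a stimulation mix containing 100uM IBMX and 25uM Ro-20-1724 for 0.5hr at room temperature. cAMP was measured by HTRF competition, 1hr.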

[19] = molecular target: D(2) dopamine receptor (Homo sapiens) (UniProt P14416); test: Dopamine D2 receptor (DRD2) small molecule agonists, cell-based qHTS assay (AID 1963594); further: nearly all actives have a fitted effect of over 35% in size
Method in brief: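 HEK293 cells stably expressing human DRD2, pre-treated with PDE inhibitor Ro20-1724 (0.1 mM final) and compound 10 min at room temperature, then stimulated with NKH477 (200nM […]) for 30 min. cAMP read by HTRF (665/620 nm).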

[20] = p53 small molecule agonists, cell-based qHTS assay with human liver microsomes (AID 1963577);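 further: p53 response element beta-lactamase reporter cells with liver microsomes plus NADPH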
Method in brief: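 16 h, 37 C exposure of p53RE-bla cells to compounds with human liver microsomes and NADPH (0.5 mg/mL final each); detection via LiveBLAzer mixture, 2 h dark at room temperature.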

Sequence of 5-hydroxytryptamine receptor 2A (Homo sapiens) (P28223 whole entry, looked up): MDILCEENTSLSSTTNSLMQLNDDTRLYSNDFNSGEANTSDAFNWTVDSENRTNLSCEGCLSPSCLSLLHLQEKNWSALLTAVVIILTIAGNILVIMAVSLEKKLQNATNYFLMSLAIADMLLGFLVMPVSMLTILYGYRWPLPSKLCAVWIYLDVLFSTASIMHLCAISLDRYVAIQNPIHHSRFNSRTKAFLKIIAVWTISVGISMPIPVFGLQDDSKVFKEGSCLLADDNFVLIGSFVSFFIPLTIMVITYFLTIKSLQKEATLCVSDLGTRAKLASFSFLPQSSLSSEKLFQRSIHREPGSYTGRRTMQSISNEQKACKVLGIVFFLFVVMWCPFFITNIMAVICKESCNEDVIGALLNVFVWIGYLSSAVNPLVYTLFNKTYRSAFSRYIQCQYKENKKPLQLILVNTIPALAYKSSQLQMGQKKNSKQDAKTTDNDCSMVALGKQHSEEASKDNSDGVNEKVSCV
Sequence of Muscarinic acetylcholine receptor M1 (Homo sapiens) (P11229 whole entry, looked up): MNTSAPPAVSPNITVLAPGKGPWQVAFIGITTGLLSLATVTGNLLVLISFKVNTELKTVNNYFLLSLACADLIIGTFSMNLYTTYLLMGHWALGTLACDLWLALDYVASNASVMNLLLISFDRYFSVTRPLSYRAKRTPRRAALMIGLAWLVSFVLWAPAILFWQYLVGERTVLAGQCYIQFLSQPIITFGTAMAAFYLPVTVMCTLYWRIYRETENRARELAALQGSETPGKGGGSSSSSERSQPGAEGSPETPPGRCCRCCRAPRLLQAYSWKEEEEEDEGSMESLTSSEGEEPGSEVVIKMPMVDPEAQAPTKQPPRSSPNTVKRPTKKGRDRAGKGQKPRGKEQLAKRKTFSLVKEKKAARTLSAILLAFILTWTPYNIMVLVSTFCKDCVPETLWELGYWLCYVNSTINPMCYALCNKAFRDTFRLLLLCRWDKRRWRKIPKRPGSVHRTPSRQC
Sequence of KiSS-1 receptor (Homo sapiens) (Q969F8 whole entry, looked up): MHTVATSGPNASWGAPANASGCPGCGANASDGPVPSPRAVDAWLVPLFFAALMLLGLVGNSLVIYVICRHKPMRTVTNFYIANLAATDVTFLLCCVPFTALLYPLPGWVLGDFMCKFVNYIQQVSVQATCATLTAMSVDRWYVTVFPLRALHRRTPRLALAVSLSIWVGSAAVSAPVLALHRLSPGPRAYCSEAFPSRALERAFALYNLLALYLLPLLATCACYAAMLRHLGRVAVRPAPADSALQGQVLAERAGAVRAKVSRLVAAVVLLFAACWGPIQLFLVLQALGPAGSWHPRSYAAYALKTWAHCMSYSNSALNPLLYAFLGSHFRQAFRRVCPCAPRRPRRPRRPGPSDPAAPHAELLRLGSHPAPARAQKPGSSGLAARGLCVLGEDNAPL
Sequence of Beta-2 adrenergic receptor (Homo sapiens) (P07550 whole entry, looked up): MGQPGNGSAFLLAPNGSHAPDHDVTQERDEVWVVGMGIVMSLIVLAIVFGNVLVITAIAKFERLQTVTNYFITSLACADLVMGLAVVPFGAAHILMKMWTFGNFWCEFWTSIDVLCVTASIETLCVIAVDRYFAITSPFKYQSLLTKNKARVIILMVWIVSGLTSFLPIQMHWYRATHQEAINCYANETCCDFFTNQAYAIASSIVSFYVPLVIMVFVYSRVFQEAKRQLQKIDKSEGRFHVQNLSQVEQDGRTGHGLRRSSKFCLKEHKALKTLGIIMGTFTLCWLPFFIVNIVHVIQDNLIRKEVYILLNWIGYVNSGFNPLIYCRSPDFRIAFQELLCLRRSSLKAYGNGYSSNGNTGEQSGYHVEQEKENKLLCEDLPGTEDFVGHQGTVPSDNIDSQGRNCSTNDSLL
Sequence of D(2) dopamine receptor (Homo sapiens) (P14416 whole entry, looked up): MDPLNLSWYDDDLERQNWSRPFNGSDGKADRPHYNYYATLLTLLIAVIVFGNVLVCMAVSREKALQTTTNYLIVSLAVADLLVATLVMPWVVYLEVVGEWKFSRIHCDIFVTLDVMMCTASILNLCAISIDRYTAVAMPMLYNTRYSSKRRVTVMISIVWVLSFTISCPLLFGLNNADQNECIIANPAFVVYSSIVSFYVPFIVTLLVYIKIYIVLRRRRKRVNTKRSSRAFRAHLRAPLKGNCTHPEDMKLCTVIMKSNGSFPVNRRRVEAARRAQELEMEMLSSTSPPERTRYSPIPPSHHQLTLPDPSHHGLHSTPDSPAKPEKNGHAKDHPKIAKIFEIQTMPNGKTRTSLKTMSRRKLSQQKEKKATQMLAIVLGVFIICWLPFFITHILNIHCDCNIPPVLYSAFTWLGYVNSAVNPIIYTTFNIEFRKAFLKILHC

| Compound | Potency [1] | Potency [2] | Potency [3] | Potency [4] | Potency [5] | Potency [6] | Potency [7] | Potency [8] | Potency [9] | Potency [10] | Potency [11] | Potency [12] | Potency [13] | Potency [14] | Potency [15] | Potency [16] | Potency [17] | Potency [18] | Potency [19] | Potency [20] |
| --- | --- | --- | --- | --- | --- | --- | --- | --- | --- | --- | --- | --- | --- | --- | --- | --- | --- | --- | --- | --- |
| CSC(=O)c1cccc2nnsc12 | inactive | inactive | inactive | inactive | inactive | inactive | inactive | inactive | inactive | inactive | inactive | inactive | inactive | inactive | inactive | – | – | – | – | – |
| CC(C)c1ccccc1N | inactive | inactive | inactive | inactive | inactive | inactive | – | – | inactive | – | – | inactive | inactive | inactive | inactive | inactive | inactive | inactive | inactive | – |
| CCCCCCCCCCCCOC(C)=O | inactive | inactive | inactive | inactive | – | inactive | inactive | – | 2.11 µM (active) | inactive | inactive | inactive | inactive | inactive | inactive | inactive | inactive | inactive | inactive | – |
| CCCCCCOc1cc(C)c(O)c(C)c1C | 31 µM (active) | inactive | inactive | inactive | inactive | – | – | inactive | 19 µM (active) | 39.4 µM (active) | inactive | – | – | – | – | – | – | – | inactive | inactive |
| CC(Cc1cccc(C(F)(F)F)c1)NCCOC(=O)c1ccccc1 (configuration not stated) | inactive | inactive | inactive | inactive | inactive | inactive | inactive | inactive | 20.5 µM (active) | – | – | inactive | inactive | 29.8 µM (active) | inactive | – | – | – | inactive | – |
| CN1CCN2c3ccccc3Cc3ccccc3C2C1 (configuration not stated) | inactive | inactive | inactive | inactive | – | – | inactive | inactive | – | – | – | – | inactive | inactive | inactive | – | inactive | – | inactive | inactive |
| CCCc1c(OCCCOc2ccc(OCC(=O)O)cc2)ccc(C(C)=O)c1O | inactive | inactive | inactive | inactive | inactive | – | 40.8 µM (active) | – | inactive | – | – | inactive | – | inactive | inactive | – | – | inactive | – | inactive |
| CCCCCCCCCCCCCCCCCC[N+](C)(C)C | 61.3 µM (active) | inactive | inactive | inactive | inactive | 40.9 µM (active) | – | – | inactive | 34.8 µM (active) | – | inactive | – | – | inactive | 16.3 µM (active) | – | – | inactive | inactive |
| O=C(O)CCCCCCCCCC(=O)O | inactive | inactive | inactive | inactive | – | inactive | inactive | – | inactive | inactive | inactive | inactive | inactive | inactive | inactive | – | inactive | – | inactive | inactive |
| CN1C(C)(C)CC(O)CC1(C)C | inactive | inactive | inactive | inactive | – | inactive | inactive | – | inactive | inactive | inactive | inactive | inactive | inactive | inactive | inactive | inactive | – | inactive | – |
| C[Si](C)(C)C | inactive | inactive | inactive | inactive | – | inactive | – | inactive | – | inactive | inactive | inactive | inactive | – | inactive | inactive | inactive | – | – | inactive |
| Fc1ccccc1[C@@H](F)COC1CCC(Nc2ncnc3[nH]ncc23)CC1 (some centres not stated) | inactive | inactive | inactive | inactive | inactive | – | inactive | – | – | inactive | inactive | inactive | – | inactive | inactive | inactive | – | inactive | inactive | inactive |
| C=C(C)C(=O)OCCOC(=O)CC(C)=O | inactive | inactive | inactive | inactive | inactive | inactive | inactive | – | – | inactive | inactive | inactive | – | inactive | inactive | inactive | – | – | inactive | – |
| Cc1nc(N)nc(N)c1-c1ccc(Cl)c(Cl)c1 | inactive | inactive | inactive | inactive | inactive | inactive | inactive | – | inactive | inactive | 7.29 µM (active) | inactive | inactive | inactive | inactive | – | inactive | – | inactive | inactive |
| CC(C(O)c1ccccc1)N(C)CCOC(c1ccccc1)c1ccccc1 (configuration not stated) | 18.8 µM (active) | inactive | inactive | inactive | inactive | inactive | inactive | – | – | – | 1.16 µM (active) | – | – | – | inactive | inactive | – | – | inactive | inactive |
| COc1ccc2c(c1)c(CC(=O)OC/C=C(\C)CC/C=C(\C)CCC=C(C)C)c(C)n2C(=O)c1ccc(Cl)cc1 | inactive | inactive | inactive | inactive | inactive | inactive | inactive | inactive | inactive | inactive | inactive | inactive | inactive | inactive | inactive | inactive | inactive | inactive | inactive | – |
| CCOC(=O)NCCOc1ccc(Oc2ccccc2)cc1 | inactive | inactive | inactive | inactive | inactive | inactive | inactive | – | – | inactive | 29.8 µM (active) | inactive | inactive | – | inactive | inactive | – | inactive | inactive | – |
